Test results taken from article PMC11062922 (Nature Chemical Biology, 2023).

Key:
ADCK5 = conditions: read-out: apparent Kd; compound concentrations:100 nM and 1000 nM (sheet 'Lestaurtinib' of Supplementary Table 1),run:Lestaurtinib_02443_R1,Plate:MR009; n = 1
BMPR1B = conditions: read-out: apparent Kd; compound concentrations:100 nM and 1000 nM (sheet 'Lestaurtinib' of Supplementary Table 1),run:Lestaurtinib_02496_R2,Plate:MR013; n = 1
CSNK2A1;CSNK2A3 = conditions: read-out: apparent Kd; compound concentrations:100 nM and 1000 nM (sheet 'Lestaurtinib' of Supplementary Table 1),run:Lestaurtinib_02422_R1,Plate:MR006; n = 1
DAPK3 = conditions: read-out: apparent Kd; compound concentrations:100 nM and 1000 nM (sheet 'Lestaurtinib' of Supplementary Table 1),run:Lestaurtinib_02443_R1,Plate:MR009; n = 1
GRK6 = conditions: read-out: apparent Kd; compound concentrations:100 nM and 1000 nM (sheet 'Lestaurtinib' of Supplementary Table 1),run:Lestaurtinib_02339_R2,Plate:MR001; n = 1
GSK3A = conditions: read-out: apparent Kd; compound concentrations:100 nM and 1000 nM (sheet 'Lestaurtinib' of Supplementary Table 1),run:Lestaurtinib_02487_R1,Plate:MR012; n = 1
GSK3B = conditions: read-out: apparent Kd; compound concentrations:100 nM and 1000 nM (sheet 'Lestaurtinib' of Supplementary Table 1),run:Lestaurtinib_02487_R1,Plate:MR012; n = 1
HCK = conditions: read-out: apparent Kd; compound concentrations:100 nM and 1000 nM (sheet 'Lestaurtinib' of Supplementary Table 1),run:Lestaurtinib_02422_R1,Plate:MR006; n = 1
HSP90B1 = conditions: read-out: apparent Kd; compound concentrations:100 nM and 1000 nM (sheet 'Lestaurtinib' of Supplementary Table 1),run:Lestaurtinib_02606_R3,Plate:MR019; n = 1
LCK = conditions: read-out: apparent Kd; compound concentrations:100 nM and 1000 nM (sheet 'Lestaurtinib' of Supplementary Table 1),run:Lestaurtinib_02487_R1,Plate:MR012; n = 1
LYN = conditions: read-out: apparent Kd; compound concentrations:100 nM and 1000 nM (sheet 'Lestaurtinib' of Supplementary Table 1),run:Lestaurtinib_02487_R1,Plate:MR012; n = 1
MAP4K3 = conditions: read-out: apparent Kd; compound concentrations:100 nM and 1000 nM (sheet 'Lestaurtinib' of Supplementary Table 1),run:Lestaurtinib_03172_R3,Plate:MR031; n = 1
MAPK14 = conditions: read-out: apparent Kd; compound concentrations:100 nM and 1000 nM (sheet 'Lestaurtinib' of Supplementary Table 1),run:Lestaurtinib_02422_R1,Plate:MR006; n = 1
MERTK = conditions: read-out: apparent Kd; compound concentrations:100 nM and 1000 nM (sheet 'Lestaurtinib' of Supplementary Table 1),run:Lestaurtinib_02766_R2,Plate:MR027; n = 1
MET = conditions: read-out: apparent Kd; compound concentrations:100 nM and 1000 nM (sheet 'Lestaurtinib' of Supplementary Table 1),run:Lestaurtinib_02724_R1,Plate:MR021; n = 1
PRKACG = conditions: read-out: apparent Kd; compound concentrations:100 nM and 1000 nM (sheet 'Lestaurtinib' of Supplementary Table 1),run:Lestaurtinib_02422_R1,Plate:MR006; n = 1
PRKAR2A = conditions: read-out: apparent Kd; compound concentrations:100 nM and 1000 nM (sheet 'Lestaurtinib' of Supplementary Table 1),run:Lestaurtinib_02364_R2,Plate:MR002; n = 1
PRKDC = conditions: read-out: apparent Kd; compound concentrations:100 nM and 1000 nM (sheet 'Lestaurtinib' of Supplementary Table 1),run:Lestaurtinib_02422_R1,Plate:MR006; n = 1
RPS6KB1 = conditions: read-out: apparent Kd; compound concentrations:100 nM and 1000 nM (sheet 'Lestaurtinib' of Supplementary Table 1),run:Lestaurtinib_02766_R3,Plate:MR027; n = 1
TGFBR1 = tested on: TGFBR1; parameters: species or system human, MV4-11 + K-562 + COLO205 + SK-N-BE2 + OVCAR-8; conditions: read-out: apparent Kd; compound concentrations:100 nM and 1000 nM (sheet 'Samples'); n = 1

Molecule	potency estimated from few doses (ADCK5) [nM]	potency estimated from few doses (BMPR1B) [nM]	potency estimated from few doses (CSNK2A1;CSNK2A3) [nM]	potency estimated from few doses (DAPK3) [nM]	potency estimated from few doses (GRK6) [nM]	potency estimated from few doses (GSK3A) [nM]	potency estimated from few doses (GSK3B) [nM]	potency estimated from few doses (HCK) [nM]	potency estimated from few doses (HSP90B1) [nM]	potency estimated from few doses (LCK) [nM]	potency estimated from few doses (LYN) [nM]	potency estimated from few doses (MAP4K3) [nM]	potency estimated from few doses (MAPK14) [nM]	potency estimated from few doses (MERTK) [nM]	potency estimated from few doses (MET) [nM]	potency estimated from few doses (PRKACG) [nM]	potency estimated from few doses (PRKAR2A) [nM]	potency estimated from few doses (PRKDC) [nM]	potency estimated from few doses (RPS6KB1) [nM]	potency estimated from few doses (TGFBR1) [nM]
Lestaurtinib	2240	737	1810	1580	2090	175	295	1300	979	550	808	2110	1150	1410	2150	769	979	1210	1570	
Cc1cccc(-c2n[nH]cc2-c2ccc3ncccc3n2)n1 [GW786460X]																				1.39
